# Reference: PubChem BioAssay (NCATS)
# Results filed as inconclusive are left out. Active and inactive are the calls of the source. The call rests on the fitted dose curve; in most records, active means well fitted inhibition curve with a large enough effect; inconclusive means small, poorly fitted or top-dose-only effect; inactive means flat fitted curve, though single readings scatter.
# Biological target: Glutathione peroxidase 1 (Homo sapiens) (UniProt P07203)
# Assay: Primary qHTS Assay for Inhibitors of Recombinant Selenoprotein Glutathione Peroxidase 1 (GPX1) (AID 1845191); further: nearly all actives have a fitted effect of over 65% in size
# Details: recombinant GPX1, GR-coupled NADPH fluorescence, 15 min; series mostly up to 48.8 µM; activity, negative = inhibition: at the top concentration
# Summary of the method: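 GR-coupled assay: compounds preincubated 30 min at room temperature with GPX1, then reaction started with CHP; final 10 nM GPX1, 1 mM GSH, 0.5 mM CHP, 0.5 mM NADPH, 100 nM GR, 0.01% BSA, pH 7.5 Tris buffer. NADPH fluorescence (340/450 nm) read at 0 and 15 min.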
# On the % scale 0 is the no-effect control and ±100 the full control effect; potency means the concentration at half of the fitted maximal effect.
# Glutathione peroxidase 1 (Homo sapiens), sequence (P07203 whole entry, looked up): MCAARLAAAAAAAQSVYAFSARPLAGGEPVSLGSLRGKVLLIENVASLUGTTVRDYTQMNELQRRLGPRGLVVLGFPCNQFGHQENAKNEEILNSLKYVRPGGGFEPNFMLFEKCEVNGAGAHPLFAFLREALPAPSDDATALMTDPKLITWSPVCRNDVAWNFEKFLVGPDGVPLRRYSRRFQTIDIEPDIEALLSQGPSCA
SMILES,outcome,"activity, negative = inhibition",Potency
COCc1c(Cl)ccc2c1CC[C@H]2c1ncc[nH]1,inactive,–,–
CC[C@@H](C)[C@@H]1OC2(C=C[C@H]1C)C[C@@H]1C[C@H](C/C=C(\C)[C@H](O[C@H]3C[C@H](OC)[C@H](O[C@H]4C[C@H](OC)[C@H](NC(C)=O)[C@H](C)O4)[C@H](C)O3)[C@H](C)/C=C/C=C3\CO[C@H]4[C@H](O)C(C)=C[C@@H](C(=O)O1)[C@@]34O)O2 (some centres undefined),–,-18% [at 27.7 µM] (inactive),–
CN(C)c1cccc(Oc2cnc(Nc3cccc(O)c3)nc2)c1,–,-9.25% (inactive),–
O=c1[nH]cnc2c([C@@H]3N[C@H](CO)[C@@H](O)[C@H]3O)c[nH]c12,–,1.72% (inactive),–
C=C(C)[C@@H]1CC=C(COC(=O)NC(=O)c2ncn3c(=O)n(C)nnc23)CC1,inactive,–,–
C=C[C@@]1(C)CCC2C(=CCC3[C@]2(C)CCC[C@@]3(C)C(=O)O)C1 (some centres undefined),–,-36.4% (inactive),–
O=C(Nc1cccc([N+](=O)[O-])c1)c1cccc(S(=O)(=O)N2CCCCCC2)c1,–,-24.2% (inactive),–
OC1C=C2C3CN(Cc4cc5c(cc43)OCO5)C2CC1O (centres undefined),–,-5.25% (inactive),–
CN1CCc2cc3c(cc2C(=O)Cc2cc4c(cc2C1)OCO4)OCO3,inactive [at 27.7 µM],–,–
CCOc1ccc(CCNC(=O)c2cc3sc(Cl)cc3n2C)cc1OCC,–,-6.97% (inactive),–
C=C1C(=O)O[C@@H]2C[C@H](C)[C@@H]3CC(=O)[C@H](O)[C@@]3(C)C[C@H]12,–,-14.5% (inactive),–
COc1ccc(C2Oc3c(OC)cc(CCCO)cc3C2COC2OC(CO)C(O)C(O)C2O)cc1OC (centres undefined),inactive [at 27.7 µM],–,–
CC(C)=C[C@@H]1[C@H](CO[C@@H]2O[C@H](CO)[C@@H](O)[C@H](O)[C@H]2O)C1(C)C,–,-13.2% [at 27.7 µM] (inactive),–
C=CS(=O)(=O)NC1CCN(C(=O)CNc2cc(I)c(Cl)cc2OC)CC1,inactive,–,–
N#Cc1cc(-c2ccnc(Nc3ccc(N4CCOCC4)cc3)n2)ccc1OC1CCOCC1,inactive,–,–
CC(O)C(C)n1ncn(-c2ccc(N3CCN(c4ccc(OCC5COC(Cn6cncn6)(c6ccc(Cl)cc6Cl)O5)cc4)CC3)cc2)c1=O (centres undefined),inactive,–,–
CCn1c(=O)c(-c2ccc(-c3cncs3)cc2Cl)cc2cnc(Nc3ccc(N4CCN(C)CC4)cc3)nc21,–,-2.38% (inactive),–
CC(=O)O[C@]1(C(C)=O)CC[C@H]2[C@@H]3CCC4=CC(=O)CCC4=C3[C@@H](c3ccc(N(C)C)cc3)C[C@@]21C,–,-22.2% (inactive),–
Cc1c(F)ccc(C(=O)Nc2cc([N+](=O)[O-])ccc2N2CCN(C)CC2)c1Cl,inactive,–,–
CCOc1ccc(-n2c([C@@H](C)N(Cc3cccnc3)C(=O)Cc3ccc(OC(F)(F)F)cc3)nc3ncccc3c2=O)cc1,–,-23.5% (inactive),–

SMILES,outcome,"activity, negative = inhibition",Potency
CC(C)(C)OC(=O)c1ncn2c1C(C)(C)Nc1ccccc1-2,–,-9.21% (inactive),–
CC[C@@H](C)Nc1cc(C(=O)NC2CC3CCC(C2)N3c2ccc(C(=O)C3CC3)cn2)c(C)cc1C(N)=O (some centres undefined),–,–,16.3 µM (active)
CCC/C=C/C=C/C1CC(O)C2(O)C(=O)OCC12 (centres undefined),–,-15.4% (inactive),–
Cc1c(NC(=O)c2cc3c(s2)CCCC3)cccc1-c1cn(C)c(=O)c(Nc2ccc(C3C(=O)N(C)CCN3C)cc2)n1 (centres undefined),–,–,inactive
O=c1ccc2ccc(OCCCCN3CCN(c4cccc5sccc45)CC3)cc2[nH]1,–,–,inactive
COc1cc(-c2cn(C3CCc4c(F)cccc4N(CC(F)(F)F)C3=O)nn2)ccc1-n1cnc(C)c1 (centres undefined),inactive,–,–
CC1CCCC(O)CC(=O)c2c(O)cc(O)cc2CC(=O)O1 (centres undefined),inactive [at 27.7 µM],–,–
CC(C)(O)/C=C/C(=O)[C@](C)(O)[C@H]1[C@H](O)C[C@@]2(C)[C@@H]3CC=C4[C@@H](C[C@H](O[C@@H]5O[C@H](CO)[C@@H](O)[C@H](O)[C@H]5O)C(=O)C4(C)C)[C@]3(C)C(=O)C[C@]12C,inactive [at 15.3 µM],–,–
O=C1Nc2ccccc2-c2nc3ccccc3c(=O)n2-c2c(O)cccc21,–,-9.21% [at 27.7 µM] (inactive),–
C=CC(=O)N1CCN(C(=O)CNc2cc(-c3ccccc3Cl)c(Cl)cc2OC)CC1,–,-20.2% (inactive),–
Cn1c(CO)c(-c2ccccc2)c2cc([N+](=O)[O-])ccc21,–,-19.6% (inactive),–
Cc1cn2c(n1)Cc1ccc(Cl)cc1C(c1ccc(N)cc1)=N2,–,-21.8% (inactive),–
CCCc1cc(C)[nH]c(=O)c1CNC(=O)c1cc(-c2ccc(N3CCN(C(C)C)CC3)nc2)cc2c1cnn2C(C)C,–,–,inactive
CCC(C)/C=C(C)/C=C/C1=CC2=C(Cl)C(=O)C(C)(OC(C)=O)C(=O)C2(O)C(OC)O1 (centres undefined),–,-0.778% [at 27.7 µM] (inactive),–
O=C(NNc1nc2cc(F)ccc2n2cccc12)c1cnccn1,–,-8.6% (inactive),–
Cc1ccc(NC(=O)C(C)C)cc1C1CCN(Cc2ccc(Oc3ccc(F)c(F)c3)cc2)CC1,inactive,–,–
C=C1[C@@H](OC(C)=O)CC[C@@]2(C)[C@@H](OC(C)=O)[C@H](OC(C)=O)C3=C(C)C[C@H](OC(=O)C(C)CC)[C@@H]([C@@H](OC(C)=O)[C@H]12)C3(C)C (some centres undefined),–,-19.1% [at 15.3 µM] (inactive),–
O=[N+]([O-])c1ccc(Oc2ccc3c(c2)CCC(c2ccccc2)O3)nc1 (centres undefined),inactive,–,–
CC(C)C[C@@H](C(=O)N[C@@H](Cc1ccc(OCc2ccccc2)cc1)C(=O)NC(C)(C)C)N(C)Cc1ccc(C(C)(C)C)cc1,–,-10.2% (inactive),–
